Data on three compounds can be found in PubChem BioAssay.

This is one part of the list. Activity calls are given as the source filed them.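 How the source made its calls, unless noted: active means membrane potential signal moves up or down beyond 5 SD from buffer-only wells, on both duplicate plates; inactive means the rest.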

Test system in the first assay: not listed separately
As to the kind of experiment: nonspecific voltage dye response without TRPC6 – cell-based, parental HEK293, counter-screen for TRPC6 modulator project, confirmation (AID 488924). To be noted: parental HEK293, membrane potential dye fluorescence; at 10 µM. Background: The purpose of a counterscreen is to sort out artefacts and off-target activity.
Turning to `Cc1nnc(SCc2ccc(C(=O)c3ccc(Cl)cc3)o2)n1-c1ccccc1`, the membrane potential signal change was 116% (active).
On to `O=C(NCCc1c[nH]c2ccccc12)C1CCN(Cc2ccc(Br)cc2)CC1`, for which the result was inactive.
As for `CC(NCc1ccccc1OC1CCCC1)c1ccccc1` (centres undefined), the membrane potential signal change was 416% (active).

Test system in the next assay: not listed separately
As to the kind of experiment: membrane potential response modulators in host HEK293 cells – cell-based, second counter-screen, parental HEK293, membrane potential dye, counter-screen for TRPC6 modulator project, confirmation (AID 488926;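 active means membrane potential signal drops by more than 5 SD from the mean control signal, in both duplicate plates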). To be noted: parental HEK293, membrane potential dye fluorescence; at 10 µM; after compound, maximal acetylcholine stimulation.
For the compound `Cc1nnc(SCc2ccc(C(=O)c3ccc(Cl)cc3)o2)n1-c1ccccc1`, the outcome was inactive.
For `O=C(NCCc1c[nH]c2ccccc12)C1CCN(Cc2ccc(Br)cc2)CC1`, the outcome was inactive.
Take `CC(NCc1ccccc1OC1CCCC1)c1ccccc1` (centres undefined): the result was inactive.

In another assay the test system is Transient receptor potential cation channel subfamily C member 4 (mouse). As to the kind of experiment: off-target membrane potential effects via mouse TRPC4 – cell-based, HEK293 TRPC4/mu-opioid, membrane potential dye, selectivity assay for TRPC6 modulator project, confirmation (AID 488927;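 active means membrane potential signal moved up or down beyond 5 SD of buffer control wells, in both duplicate plates, actives on both sides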;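 further: plate controls were assay buffer wells for no effect and DAMGO maximal-effect wells for full effect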). To be noted: membrane potential fluorescence, at 10 µM.
With `Cc1nnc(SCc2ccc(C(=O)c3ccc(Cl)cc3)o2)n1-c1ccccc1`, the percent change from control (negative = decrease, positive = increase) was 23.5% (active).
On to `O=C(NCCc1c[nH]c2ccccc12)C1CCN(Cc2ccc(Br)cc2)CC1`, for which the percent change from control (negative = decrease, positive = increase) is 11% (active).
Regarding `CC(NCc1ccccc1OC1CCCC1)c1ccccc1` (centres undefined), the percent change from control (negative = decrease, positive = increase) is 114% (active).
